Screens (PubChem)
Sampled rows, rich in hits. Any-hit rate of the full collection: about 1.3%.
FEN1 inh: human FEN1 inhibition; Recombinant FEN1 flap cleavage, fluorescence, 15 min; hit rate 0.35% among 390,000; Potency, µM (doses to about 114 µM), for inactives: at the top dose activity change, negative = inhibition, most hits filed as inhibitors; P39748; further: potency means the concentration at half of the fitted maximal effect; on the % scale 0 is the no-effect control and ±100 the full control effect; nearly all actives have a fitted effect of over 65% in size
Target sequence (P39748 whole entry, looked up): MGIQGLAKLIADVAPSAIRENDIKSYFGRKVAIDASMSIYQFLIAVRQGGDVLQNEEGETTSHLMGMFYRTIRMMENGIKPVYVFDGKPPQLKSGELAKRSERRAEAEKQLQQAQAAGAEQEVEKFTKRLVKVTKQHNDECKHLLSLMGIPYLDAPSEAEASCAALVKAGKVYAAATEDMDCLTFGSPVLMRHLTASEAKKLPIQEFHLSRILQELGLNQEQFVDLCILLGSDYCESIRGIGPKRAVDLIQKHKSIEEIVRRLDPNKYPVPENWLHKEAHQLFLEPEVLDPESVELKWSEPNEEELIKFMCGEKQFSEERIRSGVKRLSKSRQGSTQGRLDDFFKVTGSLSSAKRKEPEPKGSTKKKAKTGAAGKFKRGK
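Compounds are tested as a concentration series against 10 nM FEN1; after a 15 min room-temperature preincubation, 50 nM substrate starts cleavage, with plate reads at 0 and 15 min. Normalized responses are fitted by a Hill equation.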
GRP78 ERSR act: induces the endoplasmic reticulum stress response in human glioma cells; U87-MG GRP78 promoter luciferase reporter, 16 h; Potency, µM, for inactives: at the top dose activation, actives largely listed as activators; hit rate 0.02% among 420,000; further: potency means the concentration at half of the fitted maximal effect; series mostly up to about 76 µM; % of control where 0% means no effect; nearly all actives have a fitted effect of over 35% in size
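ERSR induction read as luciferase luminescence (Bright-Glo, 10 min at room temperature) in stably transfected human U87-MG glioma cells exposed to compounds for 16 h, using GRP78 as sensor.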
WRN helicase inh: WRN helicase (human) inhibition | hit rate 0.46% among 360,000 | Potency, µM (top dose mostly 114 µM), inactives show top-dose activity change, negative = inhibition, actives largely listed as inhibitors | Q14191 | WRN helicase unwinding, fluorescent forked duplex, kinetic | AID 651768; further: potency means the concentration at half of the fitted maximal effect; on the % scale 0 is the no-effect control and ±100 the full control effect; nearly all actives have a fitted effect of over 55% in size
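Screening of the MLSMR collection measured strand separation of a quenched forked DNA duplex (100 nM) by 20 nM WRN with 2 mM ATP, all final. Compounds were preincubated with enzyme 15 min at room temperature.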
PI5P4K alpha inh: PI5P4K alpha (human) kinase inhibition. hit rate 1.2% among 330,000. PI5P4Kalpha enzyme, ADP-Glo luminescence, 60 min; active compounds read low. AID 652105. P48426. max response, %; active means max response of -50% or lower; inconclusive means between -30% and -50%; inactive means -30% or higher; further: value at the top dose of about 77 µM; on the % scale 0 is the no-effect control and ±100 the full control effect
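Single end-point luminescence (ADP-Glo) quantified ADP from PI5P4Kalpha turnover; ATP 5 microM final, 1 h at RT, 0.1% CHAPS and 0.28 mM EGTA in HEPES pH 7.4.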
PGK inhibitor: inhibitors of T. brucei phosphoglycerate kinase; P07378; PGK/GAPDH coupled, Kinase-Glo luminescence, 60 min; Potency, µM (titrated, usually from 57.5 µM), without a hit: top-dose activity change, negative = inhibition, hits mostly inhibitors; hit rate 0.043% among 380,000; further: potency means the concentration at half of the fitted maximal effect; on the % scale 0 is the no-effect control and ±100 the full control effect; nearly all actives have a fitted effect of over 60% in size
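Recombinant glycosomal PGK reaction used 1,3-bisphosphoglycerate generated in-well by GAPDH (100nM final) in 100mM TEA pH 7.6, 5mM MgCl2, 0.01% Tween-20. After 60 minutes at room temperature, ATP was read by Kinase-Glo Plus luminescence end-point.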
Pin1 inh: blocks the human prolyl isomerase Pin1; Pin1 FP peptide displacement, HiFluor488, 10 min; Potency, µM (titrated, usually from 115 µM), for the others: at the top dose activity, negative = inhibition, usual class: inhibitors; hit rate 0.009% among 390,000; AID 504891; active means well fitted inhibition curve with a large enough effect in the polarisation, with a control signal flat, not every such curve was filed as active; inconclusive means small, poorly fitted or top-dose-only effect, or effect the other way, or a change in a side signal; inactive means no such curve, though single readings can be large or run the other way; the % refers to the polarisation; further: potency means the concentration at half of the fitted maximal effect; on the % scale 0 is the no-effect control and ±100 the full control effect
Target sequence (Q13526 whole entry, looked up): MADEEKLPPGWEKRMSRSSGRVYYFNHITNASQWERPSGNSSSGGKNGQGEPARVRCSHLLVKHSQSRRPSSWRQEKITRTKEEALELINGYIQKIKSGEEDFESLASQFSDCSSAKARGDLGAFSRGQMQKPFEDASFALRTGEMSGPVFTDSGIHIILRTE
* hit, by the source's call; i = inactive; ? = inconclusive; nt = not tested or not shown; ! = not active in a repeat; [ ] = dose if it differs, or a comment. Unless noted, the call rests on the fitted dose curve; in most records, active means well fitted curve in the direction sought with a large enough effect; inconclusive means small, poorly fitted or top-dose-only effect, or another doubt; inactive means no such curve, though single readings can be large; an effect the other way counts as inactive or inconclusive.

SMILES | FEN1 inh | GRP78 ERSR act | WRN helicase inh | PI5P4K alpha inh | PGK inhibitor | Pin1 inh
O=C(Cn1cc(CN(Cc2ccccc2)Cc2ccccc2)nn1)Nc1cc(C(F)(F)F)ccc1Cl | nt | nt | nt | nt | nt | 0.9%
NC(=O)COc1ccccc1 | 1.2% | 3.9% | 9.7% | -5.5 | -3.0% | 4.0%
c1ccc2sc(SN3CCOCC3)nc2c1 | -2.0% | 6.4% | -10.9% | -76.3* | -4.9% | 4.4%
CCCCCCC[n+]1c(/C=C/c2ccc(N(C)C)cc2)sc2ccccc21 | 35.5µM* | -10.9% | nt | nt | nt | nt
c1ccc(CNCc2nnc(-c3cc4ccccc4[nH]3)o2)cc1 | nt | nt | nt | nt | nt | -5.3%
CCSC1=N/C(=C\c2ccc(-c3ccccc3[N+](=O)[O-])o2)C(=O)S1 | -3.2% | -6.0% | -15.3% | 1.3 | i | ?
CCOc1cc(/C=C2/C(=N)N3C(=NC2=O)SN=C3S(=O)(=O)C(C)C)ccc1OC(=O)c1ccco1 | -8.4% | -5.2% | -26.3%[11.6 µM] | -83.1* | -12.6% | 24.1%
CCCc1cc(F)c(S(=O)(=O)N2CCN(S(=O)(=O)c3ccc4c(c3)OCCO4)CC2)cc1F | nt | nt | nt | nt | nt | -0.4%
COc1ccc(C(=O)NCc2nc(-c3cccc(NC(=O)c4ccc(C)s4)c3)oc2C)cc1 | nt | -5.2% | nt | nt | nt | nt
CCC[n+]1c(C)sc2c3c(ccc21)CCCC3 | -6.1% | -6.9% | -27.6% | -55.4* | -3.9% | 12.8%
Nc1nc(=S)c2ncn([C@@H]3O[C@H](CO)[C@@H](O)[C@H]3O)c2[nH]1 | -3.7% | -3.8% | 7.4% | -77.0* | -4.4% | -5.0%
COc1ccc(C2Nc3ccccc3C(=O)N2Cc2ccccc2C(F)(F)F)cc1COc1ccc(NC(C)=O)cc1 (stereo not given) | nt | nt | nt | nt | nt | 9.5%
Oc1nc(Nc2ccc(F)cc2)sc1/C=C1\C=Nc2ccccc21 | -10.3% | 3.3% | -5.0% | ? | -1.6% | -12.5%
COc1ccccc1CN1CCOc2ccc(C(C)(O)COc3ccccc3)cc2C1 (stereo not given) | nt | -0.9% | nt | nt | nt | nt
CCn1c2ccccc2c2cc(/C=N/n3c(-c4cc(C)[nH]n4)n[nH]c3=S)ccc21 | ? | -0.5% | -12.4%[11.6 µM] | -59.8* | -0.8% | 6.3%
O=C(COc1ccccc1[N+](=O)[O-])Nc1cccc(C(=O)Nc2ccccc2C(=O)O)c1 | ? | -1.0% | -18.7% | -62.5* | -10.7% | -3.8%
CCCSC1=N/C(=C\c2ccc([N+](=O)[O-])o2)C(=O)S1 | 35.5µM* | -1.3% | 22.4µM* | -70.1* | ? | nt
O=C1Nc2cc(C(=O)NCCCN3CCOCC3)ccc2S/C1=C/c1cccc(Cl)c1 | 12.2% | -4.8% | 4.7% | -50.9* | -3.0% | -15.2%
CCOC(=O)C1C(c2ccc(O)c(OC)c2)NC(=O)NC1(O)C(F)(F)F (stereo not given) | -9.7% | -1.7% | -2.6% | -2.6 | -8.5% | 0.4%
COc1ccc(CCn2c(-n3nc(C)cc3C)nc3c2c(=O)[nH]c(=O)n3C)cc1 | 0.7% | -6.6% | 79.4µM* | ? | -0.8% | -3.0%
COc1cc(/C=N/n2c(C3CCCCC3)n[nH]c2=S)cc(Br)c1O | 5.3% | -2.7% | -0.9% | -62.0* | -2.9% | 4.9%
COc1ccc(/C=C2/CCCC(CN(C)C)C2=O)cc1 (stereo not given) | 12.0% | 7.9% | ? | 2.2 | i | -0.1%
NC(N)=NCCCC(N)C(=O)O (stereo not given) | nt | -2.6% | nt | nt | nt | nt
COc1ccc(OC)c(-c2c3cc(O)c(=O)cc-3oc3cc(O)c(O)cc23)c1 | 12.6µM* | -0.3% | 79.4µM* | -101.3* | ? | ?
CC(C)COc1ccc(-c2nn(-c3ccccc3)cc2/C=C2/SC(=S)N(CC(=O)O)C2=O)cc1 | 1.6% | -1.4% | 1.5% | 6.4 | -5.8% | -22.0%
SMILES | FEN1 inh | GRP78 ERSR act | WRN helicase inh | PI5P4K alpha inh | PGK inhibitor | Pin1 inh
COC(=O)c1cccc(C(=O)NCc2nc(-c3ccccc3NC(C)=O)oc2C)c1 | nt | -1.5% | nt | nt | nt | nt
COc1cc(/C=C2\SC(N)=NC2=O)cc(Cl)c1O | -0.8% | -3.9% | -21.0% | -76.4* | i | ?
N#Cc1ccc(/C=C2\CCCCn3c2nc2cc(C(=O)O)ccc2c3=O)cc1 | -1.0% | -2.7% | 10.9% | -52.8* | -1.3% | 1.1%
CCCNC(=O)c1ccc2c(=O)c(O)c(-c3ccc(Cl)c([N+](=O)[O-])c3)[nH]c2c1 | ? | -1.4% | 8.2% | -26.5 | -3.3% | -10.2%
CCN1CC2([N+](=O)[O-])C=CC(=O)C([N+](=O)[O-])(C1)C2CC(=O)c1ccccc1 (stereo not given) | 13.0% | -0.2% | -35.6%[57.1 µM] | -52.9* | -11.6% | ?
Cc1cccc(N=C2NC(=O)/C(=C/C=C/c3ccco3)S2)c1 | ? | -1.4% | ? | -67.0* | -5.5% | ?
CC[C@H]1OC(=O)C[C@@H](O)[C@H](C)[C@@H](O[C@@H]2O[C@H](C)C[C@H](N(C)C)[C@@H]2O)[C@@H](CC=O)C[C@@H](C)C(=O)/C=C\[C@]2(C)O[C@H]2[C@@H]1C | nt | -6.6% | nt | nt | nt | nt
COc1cc2oc(-c3ccccc3)cc(=O)c2cc1O | nt | -8.3% | nt | nt | nt | nt
COc1cc(F)c(S(=O)(=O)N2CCN(S(=O)(=O)c3ccc(NC(C)=O)cc3)CC2)c(F)c1 | nt | nt | nt | nt | nt | 4.4%
N[C@@H](C(=O)N[C@H]1C(=O)N2C(C(=O)O)=C(Cl)CC[C@H]12)c1ccccc1 | nt | 0.1% | nt | nt | nt | nt
Cc1cc(=O)c2ccccc2n1Cc1ccccc1 | -8.2% | -2.3% | -10.5% | 9.4 | -2.5% | -2.1%
N#Cc1nc(Nc2cc(F)cc(F)c2)c2ncn(C3CCCC3)c2n1 | nt | nt | nt | nt | nt | 20.6%
